An excerpt weighted towards active compounds, which were near 4.7% of everything screened.
D1 ag: human D1 receptor agonism | P21728 | HEK293 T-REx D1 cells, calcium flux, agonist mode | activation, % at 2 µM | actives 1% (n = 360,000) | AID 504660
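Agonism was scored from calcium flux recorded over 180 s (1 read/s) after pintool compound addition, following a 10-cycle baseline. Cells were inducible force-coupled HEK293 TREx D1, plated overnight at 30 C and loaded with no-wash calcium dye.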
TRHR ag: agonists of human TRH receptor; P34981; TRHR cells, calcium flux fluo-8, FDSS agonist mode; activation, % at 2 µM; actives 0.18% (n = 360,000); AID 493084
Target sequence (P34981 whole entry, looked up): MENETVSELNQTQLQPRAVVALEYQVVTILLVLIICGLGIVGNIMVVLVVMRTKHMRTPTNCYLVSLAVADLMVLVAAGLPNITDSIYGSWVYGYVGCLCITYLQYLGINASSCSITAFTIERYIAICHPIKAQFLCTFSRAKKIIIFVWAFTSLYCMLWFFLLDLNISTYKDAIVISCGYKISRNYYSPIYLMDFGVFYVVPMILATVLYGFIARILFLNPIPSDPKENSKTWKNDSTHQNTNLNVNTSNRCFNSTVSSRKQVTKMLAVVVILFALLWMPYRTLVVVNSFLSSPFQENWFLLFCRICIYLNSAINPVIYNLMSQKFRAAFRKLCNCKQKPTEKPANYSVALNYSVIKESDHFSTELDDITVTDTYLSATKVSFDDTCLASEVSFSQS
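TRHR-expressing cells loaded with fluo-8 calcium dye; 23 nL library compound pin-transferred, kinetic FDSS fluorescence (Ex 480/Em 530) recorded about 180 s for agonist-induced calcium release, before a 10 nM TRH EC20 addition for potentiator mode.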
TRHR enhancer: allosterically enhances the human TRH receptor | actives 0.66% (n = 360,000) | P34981 | enhancement, % at 2 µM | TRHR cells, fluo-8 calcium fluorescence, EC20 TRH enhancement; in the data active means enhancement above about 30%
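Enhancer read-out: after compound pinning and an initial kinetic agonist-mode read, an EC20 of TRH (10 nM final) was injected and fluo-8 calcium signal (Ex 480/Em 530) followed at 1 s/cycle for 100 cycles in TRHR-expressing cells.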
D1 potentiator: enhances dopamine response at the human D1 receptor; P21728; HEK293 TREx D1 cells, calcium flux, dopamine EC20 potentiation; potentiation, % at 10 µM; actives 0.036% (n = 360,000); AID 504651; in the data active means potentiation above about 30%
D1 antagonist: antagonists of human D1 dopamine receptor. P21728. HEK293 TREx D1 cells, calcium flux, dopamine EC80; stronger effect = lower value. activity change, negative = inhibition, % at 10 µM. actives 3.2% (n = 360,000). AID 504652; in the data active means activity change below about -30%
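HEK293 T-REx cells expressing inducible, force-coupled D1 receptor; no-wash Ca dye, 30–90 min RT. Cmpd → 180 s read at 1 Hz → EC80 DA → 180 s read.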
A number is an active result. Unless noted, no stated cut-off is given here; in the data, active means activation above about 30%; inactive means the rest.

Results for Cc1cc2c(c(=O)n1CCN(C)C)C(c1ccncc1)C(C#N)=C(N)O2 (centres undefined) ?
D1 ag: inactive; TRHR ag: inactive; TRHR enhancer: inactive; D1 potentiator: inactive; D1 antagonist: inactive

Results for N#Cc1ccc(NC(=O)COC(=O)CSc2nnc(-c3ccc(Cl)cc3)o2)cc1 ?
D1 ag: inactive; TRHR ag: inactive; TRHR enhancer: inactive; D1 potentiator: inactive; D1 antagonist: -37

How did CC(C)c1ccc(NS(=O)(=O)c2ccc3[nH]cc(C(=O)NCC4CCCO4)c(=O)c3c2)cc1 (centres undefined) do in these assays?
D1 ag: inactive; TRHR ag: inactive; TRHR enhancer: inactive; D1 potentiator: inactive; D1 antagonist: inactive

How did COc1cccc(/C=N/NC(=O)CNC(=O)c2ccncc2)c1O do in these assays?
D1 ag: inactive; TRHR ag: inactive; TRHR enhancer: inactive; D1 potentiator: inactive; D1 antagonist: -41.3

What do the screens show for `O=C(O)CCN(CCC(=O)O)c1ccccc1`?
D1 ag: inactive; TRHR ag: inactive; TRHR enhancer: inactive; D1 potentiator: inactive; D1 antagonist: -92.7

Results for CNc1nc(Oc2ccccc2C(=O)OC)nc(SC)n1 ?
D1 ag: inactive; TRHR ag: inactive; TRHR enhancer: inactive; D1 potentiator: inactive; D1 antagonist: -40

Results for CCC1CCCCN1C(=O)Cn1c(=O)n(-c2ccc(Cl)c(Cl)c2)c(=O)c2c(C)c(C(=O)N(C)C)sc21 (centres undefined) ?
D1 ag: inactive; TRHR ag: inactive; TRHR enhancer: inactive; D1 potentiator: inactive; D1 antagonist: -34

What do the screens show for `CCCCOc1ccc(C(=O)CCN2CCOCC2)cc1`?
D1 ag: inactive; TRHR ag: inactive; TRHR enhancer: inactive; D1 potentiator: inactive; D1 antagonist: -34

Results for COc1ccc(OC)c(C(C)NC(=O)Cn2c(=O)cc(C)c3c(C)nn(-c4ccc(C)cc4)c32)c1 (centres undefined) ?
D1 ag: inactive; TRHR ag: inactive; TRHR enhancer: inactive; D1 potentiator: inactive; D1 antagonist: inactive

Results for CC(=O)CSc1ccc(-c2nc3ccccc3[nH]2)cn1 ?
D1 ag: inactive; TRHR ag: inactive; TRHR enhancer: inactive; D1 potentiator: inactive; D1 antagonist: inactive

Results for Clc1ccc(OCCCN2CCCCC2)c(Br)c1 ?
D1 ag: inactive; TRHR ag: inactive; TRHR enhancer: inactive; D1 potentiator: inactive; D1 antagonist: -62

What do the screens show for `CN(C)C(=N)c1n[nH]nc1SCc1ccc(Cl)c(Cl)c1`?
D1 ag: inactive; TRHR ag: inactive; TRHR enhancer: inactive; D1 potentiator: inactive; D1 antagonist: -36

What do the screens show for `CC(=O)Nc1ccc(S(=O)(=O)Nc2ccc3c(c2)CCC3)cc1`?
D1 ag: 51.7; TRHR ag: inactive; TRHR enhancer: inactive; D1 potentiator: inactive; D1 antagonist: -55.6

How did COC(=O)C1=C(C)NC(=O)NC1c1c(O)ccc2ccccc12 (centres undefined) do in these assays?
D1 ag: inactive; TRHR ag: inactive; TRHR enhancer: 35.3; D1 potentiator: inactive; D1 antagonist: inactive

Results for COc1ccc(CCNC(=S)N2CCC(C(=O)c3ccc(F)cc3)CC2)cc1OC ?
D1 ag: inactive; TRHR ag: inactive; TRHR enhancer: inactive; D1 potentiator: inactive; D1 antagonist: -44

Results for Nc1cc2c3c(cccc3c1)C(=O)N(CCN1CCCC1)C2=O ?
D1 ag: 55.7; TRHR ag: inactive; TRHR enhancer: inactive; D1 potentiator: inactive; D1 antagonist: inactive

How did CC(C(=O)Nc1cccnc1)c1ccc([N+](=O)[O-])cc1 (centres undefined) do in these assays?
D1 ag: inactive; TRHR ag: inactive; TRHR enhancer: inactive; D1 potentiator: inactive; D1 antagonist: inactive

What do the screens show for `CCOc1ccccc1NS(=O)(=O)c1ccc2[nH]c(=O)[nH]c2c1`?
D1 ag: inactive; TRHR ag: inactive; TRHR enhancer: inactive; D1 potentiator: inactive; D1 antagonist: inactive

Results for CC(C)c1ccc(NC(=O)CCNS(=O)(=O)c2ccc3c(c2)CCCC(=O)N3)cc1 ?
D1 ag: inactive; TRHR ag: inactive; TRHR enhancer: inactive; D1 potentiator: inactive; D1 antagonist: inactive

Results for CN1CCCC(CC2Oc3ccccc3Sc3ccccc32)C1 (centres undefined) ?
D1 ag: 49; TRHR ag: inactive; TRHR enhancer: inactive; D1 potentiator: inactive; D1 antagonist: -74

How did O=C(Nc1ccc(Br)cc1F)C(NS(=O)(=O)c1cccc2nsnc12)c1ccccc1 (centres undefined) do in these assays?
D1 ag: inactive; TRHR ag: inactive; TRHR enhancer: inactive; D1 potentiator: inactive; D1 antagonist: inactive

What do the screens show for `Cc1cccc(Cn2c(=O)n(Cc3ccccc3)c(=O)c3sc4ccccc4c32)c1`?
D1 ag: inactive; TRHR ag: inactive; TRHR enhancer: inactive; D1 potentiator: inactive; D1 antagonist: inactive

What do the screens show for `Cc1cc2nc(-c3ccc(NC(=O)c4ccc(OCC(C)C)cc4)cc3)oc2cc1C`?
D1 ag: inactive; TRHR ag: inactive; TRHR enhancer: inactive; D1 potentiator: inactive; D1 antagonist: inactive

What do the screens show for `CCN1C(=NCc2ccccc2)N[C@@H](c2ccccc2)[C@H](C(=O)OC)[C@H]1C`?
D1 ag: inactive; TRHR ag: inactive; TRHR enhancer: inactive; D1 potentiator: inactive; D1 antagonist: inactive

What do the screens show for `CCCC(=O)O[C@]1(C(=O)COC(C)=O)CC[C@H]2[C@@H]3C[C@H](F)C4=CC(=O)C=C[C@]4(C)[C@@]3(F)[C@@H](O)C[C@@]21C`?
D1 ag: inactive; TRHR ag: inactive; TRHR enhancer: inactive; D1 potentiator: inactive; D1 antagonist: inactive

Results for N#C/C(=C\c1c[nH]c2ccccc12)C(=O)Nc1ncc(Cc2ccc(Cl)cc2Cl)s1 ?
D1 ag: 35; TRHR ag: inactive; TRHR enhancer: inactive; D1 potentiator: inactive; D1 antagonist: inactive

How did COc1cc(/C=c2\sc3nc(-c4ccncc4)nn3c2=O)ccc1OC(C)=O do in these assays?
D1 ag: inactive; TRHR ag: inactive; TRHR enhancer: inactive; D1 potentiator: inactive; D1 antagonist: inactive

How did CC(C)NCC(O)Cn1c2c(c3ccccc31)CCc1c-2cnn1-c1ccccc1 (centres undefined) do in these assays?
D1 ag: inactive; TRHR ag: inactive; TRHR enhancer: inactive; D1 potentiator: inactive; D1 antagonist: inactive

Results for O=C(NCC(c1cccnc1)N1CCc2ccccc21)C(=O)Nc1ccccc1F (centres undefined) ?
D1 ag: inactive; TRHR ag: inactive; TRHR enhancer: inactive; D1 potentiator: inactive; D1 antagonist: inactive

What do the screens show for `Cc1ccc(CNC(=O)CCCN2C(=O)CCn3nc(-c4cn(C)c5ccccc45)cc32)cc1`?
D1 ag: inactive; TRHR ag: inactive; TRHR enhancer: inactive; D1 potentiator: inactive; D1 antagonist: inactive

Results for O=C(NCc1cccc(F)c1F)C1CCC(=O)N(C2CC2)C1 (centres undefined) ?
D1 ag: inactive; TRHR ag: inactive; TRHR enhancer: inactive; D1 potentiator: inactive; D1 antagonist: inactive

What do the screens show for `Cc1cccc(CNC(=O)CN2CC(C)Sc3ccccc32)c1` (centres undefined)?
D1 ag: inactive; TRHR ag: inactive; TRHR enhancer: inactive; D1 potentiator: inactive; D1 antagonist: inactive

Results for CCOC(=O)c1cnc2ccc(OCC)cc2c1NCc1cccnc1 ?
D1 ag: inactive; TRHR ag: inactive; TRHR enhancer: inactive; D1 potentiator: inactive; D1 antagonist: inactive

High-throughput results: PubChem, National Center for Advancing Translational Sciences (NCATS)
